Assay results from PubChem BioAssay (Tox21).
Results filed as inconclusive are left out. Entries that show only a call come without a potency. Activity calls are given as the source filed them. The call rests on the fitted dose curve; in most records, active means well fitted cell-killing curve with a large enough effect in the repeat runs; inconclusive means weak or mixed curves, or effect the other way; inactive means no such curve, though single readings can be large or run the other way.

assay: qHTS assay to identify small molecule agonists of the farnesoid-X-receptor (FXR) signaling pathway - cell viability counter screen (AID 743218); settings: FXR-bla HEK293T viability, CellTiter-Glo luminescence, 16 h; series mostly up to 62.6 µM; further: nearly all actives have a fitted effect of over 45% in size
Source text: U.S. Tox21 Program National Center for Advancing Translational Sciences [NCATS] NIH Chemical Genomics Center [NCGC] U.S. Environmental Protection Agency [EPA] National Institutes of Environmental Health Sciences [NIEHS] National Toxicology Program [NTP] U.S. Food and Drug Administration [FDA] Tox21 Assay Overview: The farnesoid-X-receptor (FXR), a nuclear hormone receptor, is highly expressed in liver, intestine, kidney and adrenal cortex. Natural ligands of FXR are the bile acids (Cholic acid, Chenodeoxy cholic acid etc). FXR is an important regulator of diverse metabolic pathways, including the bile acid homeostasis, lipid and glucose metabolisms. FXR regulates the expression of target genes by binding either as a monomer or as a heterodimer with the retinoid X receptor (RXR). Numerous studies have reported that FXR exerts protective function during cholestasis, diabetes, liver regeneration, and cancer. To identify compounds that activate FXR signaling, GeneBLAzer FXR-UAS-bla HEK 293T cell line (Invitrogen, Carlsbad, CA) containing a beta-lactamase reporter gene under the control of a UAS response element was used to screen the Tox21 10K compound library. The cytotoxicity of the Tox21 compound library against the FXR-bla cell line was tested in parallel by measuring the cell viability using CellTiter-Glo assay in the same wells.
Tox21 Assay Protocol Summary: FXR-bla cells were dispensed at 5000 cells/5uL/well in 1536-well black wall/clear bottom plates using a Multidrop Combi (Thermo Fisher Scientific, Waltham, MA) dispenser. After the assay plates were incubated at 37 C and 5% CO2 for 5 h, 23 nL of compounds dissolved in DMSO, positive controls or DMSO only was transferred to the assay plate by a Pintool station (Kalypsys, San Diego, CA). The assay plates were incubated at 37C for 16 h. After 1 uL of LiveBLAzerTM B/G FRET substrate was added using a Bioraptr Flying Reagent Dispenser (FRD) workstation (Beckman Coulter, Indianapolis, IN), the plates were incubated at room temperature for 2 h, and fluorescence intensity was measured by an Envision plate reader (PerkinElmer, Shelton, CT). For cell viability readout that measures cytotoxicity, 4uL/well of CellTiter-Glo reagent was added into the assay plates using a Bioraptr FRD. After 30 min incubation at room temperature, the luminescence intensity in the plates was measured using a ViewLux plate reader (PerkinElmer).

Row | Compound | Potency
1 | CC(=O)N(CC(O)CN(C(C)=O)c1c(I)c(C(=O)NCC(O)CO)c(I)c(C(=O)NCC(O)CO)c1I)c1c(I)c(C(=O)NCC(O)CO)c(I)c(C(=O)NCC(O)CO)c1I (stereo not given) | inactive
2 | Cc1ccc(C)c(N)c1 | inactive
3 | CS(=O)(=O)c1ccc([C@@H](O)[C@@H](CF)NC(=O)C(Cl)Cl)cc1 | inactive
4 | CC(=O)N[C@@H](CC(C)C)C(=O)O | inactive
5 | C[C@@H]1CN(c2c(F)c(F)c3c(=O)c(C(=O)O)cn(C4CC4)c3c2F)C[C@H](C)N1 | inactive
6 | ClC(Cl)Cl | inactive
7 | CCOC(=O)C1CC(=O)C(=C(O)C2CC2)C(=O)C1 (stereo not given) | inactive
8 | Cc1ccc([N+](=O)[O-])c(N)c1 | inactive
9 | O=Cc1ccc(F)c(Br)c1 | inactive
10 | COC(=O)/C=C(/C)N | inactive
11 | Cc1cc2nc(N)sc2cc1C | inactive
12 | COc1ccccc1OCC(O)COC(N)=O (stereo not given) | inactive
13 | CC(C)c1ccccc1 | inactive
14 | CN(CCCN1c2ccccc2CCc2ccccc21)CC(=O)c1ccc(Cl)cc1 | inactive
15 | CC(C)(C)C1CCCCC1=O (stereo not given) | inactive
16 | CCOC(=O)NCCC[Si](OCC)(OCC)OCC | inactive
17 | Nc1ccc(Oc2ccc(N)c(N)c2)cc1 | inactive
18 | FC(F)(F)C(Cl)(Cl)Cl | inactive
19 | CCOc1ccccc1N | inactive
20 | CCCCCCCCOC(=O)CCCCCCCCC(=O)OCCCCCCCC | inactive

Row | Compound | Potency
21 | O=C(Cl)c1cccc([N+](=O)[O-])c1 | inactive
22 | O=C(O)C(=O)Cc1c[nH]c2ccccc12 | inactive
23 | COC(C)CCO (stereo not given) | inactive
24 | OCCN(CCO)CCN(CCO)CCO | inactive
25 | O=C(O[C@@H](C(=O)O)[C@@H](OC(=O)c1ccccc1)C(=O)O)c1ccccc1 | inactive
26 | CCN1CC(CCN2CCOCC2)C(c2ccccc2)(c2ccccc2)C1=O (stereo not given) | inactive
27 | CCCOCCC | inactive
28 | CC(C)Nc1nc(N)nc(Cl)n1 | inactive
29 | CCN(CC)CC1CCCCN1CC(=O)N1c2ccccc2C(=O)Nc2cccnc21 (stereo not given) | inactive
30 | CN1C(=O)CC(c2ccccc2)C1=O (stereo not given) | inactive
31 | CC(C)=CCCC(C)CCOC=O (stereo not given) | inactive
32 | Nc1cccc(S(=O)(=O)O)c1 | inactive
33 | O=C(O)[C@@H]1CSCN1 | inactive
34 | NCCC(O)(P(=O)(O)O)P(=O)(O)O | inactive
35 | CO[C@@]1(NC(=O)CSCC#N)C(=O)N2C(C(=O)O)=C(CSc3nnnn3C)CS[C@@H]21 | inactive
36 | CC1=C2[C@H](/C=C(\C)C(=O)O)CC[C@@H](C)[C@H]2CC1 | inactive
37 | CC(C)(CO)[C@@H](O)C(=O)NCCC(=O)O | inactive
38 | COc1cc(N)c(Cl)cc1C(=O)NC1CCN(Cc2ccccc2)CC1 | inactive
39 | CC(C)(C)c1cccc(O)c1 | inactive
40 | CC1CN(c2ccccc2)NC1=O (stereo not given) | inactive
